The list is not random: actives were taken first. Their share in the collection is about 4.7%.
D1 antag: Antagonist of Human D 1 Dopamine Receptor: qHTS; 3.2% of 360,000 active; AID 504652, 2011; activity change, negative = inhibition, % at 10 µM; D(1A) dopamine receptor (Homo sapiens), P21728; HEK293 TREx D1 cells, calcium flux, dopamine EC80; stronger effect = lower value; in the data active means activity change below about -30%
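Calcium flux readout: force-coupled, inducible Hek293 Trex D1 line, cells induced overnight at 30 C with tetracycline, dye-loaded 30–90 min at RT. Antagonism scored against EC80 dopamine challenge given 180 s after compound.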
TRHR agonist: qHTS for Small Molecule Agonists and Allosteric Enhancers of Human TRH Receptor: Primary Screen for Agonists; Thyrotropin-releasing hormone receptor (Homo sapiens), P34981; TRHR cells, calcium flux fluo-8, FDSS agonist mode; activation, % at 2 µM; 0.18% of 360,000 active; AID 493084, 2011
Target sequence (P34981 whole entry, looked up): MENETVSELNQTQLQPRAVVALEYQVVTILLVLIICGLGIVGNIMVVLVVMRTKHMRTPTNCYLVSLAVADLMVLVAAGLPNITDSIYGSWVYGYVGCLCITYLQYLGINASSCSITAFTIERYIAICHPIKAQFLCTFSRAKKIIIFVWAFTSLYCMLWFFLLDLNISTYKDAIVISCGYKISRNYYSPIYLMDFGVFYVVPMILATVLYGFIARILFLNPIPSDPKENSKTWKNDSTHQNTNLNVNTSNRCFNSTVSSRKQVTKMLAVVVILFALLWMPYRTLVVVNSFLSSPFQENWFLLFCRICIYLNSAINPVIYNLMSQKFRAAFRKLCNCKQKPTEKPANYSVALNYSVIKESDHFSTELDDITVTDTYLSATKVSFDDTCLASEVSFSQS
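In this calcium-flux screen, cells bearing human TRHR are dye-loaded with fluo-8, baselined for 10 cycles, then exposed to library compounds; positive kinetic calcium responses during the agonist phase mark hits, with TRH as control.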
TRHR enhancer: qHTS for Small Molecule Agonists and Allosteric Enhancers of Human TRH Receptor: Primary Screen for Enhancers; TRHR cells, fluo-8 calcium fluorescence, EC20 TRH enhancement; 0.66% of 360,000 active; enhancement, % at 2 µM; Thyrotropin-releasing hormone receptor (Homo sapiens), P34981; in the data active means enhancement above about 30%
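Enhancer read-out: after compound pinning and an initial kinetic agonist-mode read, an EC20 of TRH (10 nM final) was injected and fluo-8 calcium signal (Ex 480/Em 530) followed at 1 s/cycle for 100 cycles in TRHR-expressing cells.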
D1 PAM: Potentiators of Human D1 Dopamine Receptor: qHTS; HEK293 TREx D1 cells, calcium flux, dopamine EC20 potentiation; potentiation, % at 10 µM; D(1A) dopamine receptor (Homo sapiens), P21728; 0.036% of 360,000 active; AID 504651, 2011; in the data active means potentiation above about 30%
D1 ag: Allosteric Agonists of the Human D1 Dopamine Receptor: qHTS. HEK293 T-REx D1 cells, calcium flux, agonist mode. activation, % at 2 µM. 1% of 360,000 active. AID 504660, 2011
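Inducible HEK293 T-REx D1 cells, force-coupled to calcium signalling, were plated at 4000 cells/well with tetracycline and held overnight at 30 C. After no-wash calcium dye loading, compound-evoked calcium rise over 180 s flagged agonists.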
Each line names hits and unclear results; the compound was inactive in the other large screens. Unless noted, no stated cut-off is given here; in the data, active means activation above about 30%; inactive means the rest.

CC(C)CNC(=O)COC(=O)c1n[nH]c2ccccc12	D1 antag -50.8
Clc1ccc(CNC2CCCC2)c(Cl)c1	none
CCc1ccc2oc(-c3ccc(C)c(NC(=O)c4ccc(C#N)cc4F)c3)nc2c1	none
COc1ccccc1Nc1nn2c(=O)c3ccc(C(=O)NC(C)c4ccccc4)cc3nc2s1 (stereo unspecified)	none
Cc1cc2c(s1)c1cnn(Cc3cccc(C)c3F)c(=O)c1n2C	none
O=S(=O)(NCCc1c[nH]c2ccccc12)c1ccccc1	D1 antag -36
COc1cc(C(=O)OCCC(C)C)cc(OC)c1O	none
Cc1ccc(S(=O)(=O)NCCCCCC(=O)NC(C)(C)CO)cc1	none
O=C(N/N=C/c1c[nH]c2ccccc12)c1sc2ccccc2c1Cl	D1 antag -74.8
Cc1ccc(N2CCN(C(=O)CCc3nc4ccccc4[nH]3)CC2)c(C)c1	D1 antag -34.7
Cc1cccc(C(=O)OCC(=O)NC(=O)Cc2ccccc2)c1O	none
Cc1cc(OCC(=O)NNC(=O)c2ccncc2)cc(C)c1Cl	none
COCCNC(=O)CCn1c(=O)c2cc(OC)c(OC)cc2n(CC(=O)Nc2ccc(Cl)cc2F)c1=O	none
O=C(COc1ccccc1Cl)NNC(=O)c1cc(S(=O)(=O)N2CCOCC2)ccc1N1CCCC1	D1 antag -32
C/C(=N\O)c1ccc(Cl)c(Cl)c1	D1 antag -49
CCC1(CC)NC(=O)N(CC(=O)NC(=O)NCc2ccccc2)C1=O	none
Cc1ccc(C(=O)Nc2nnc(-c3ccncc3)o2)cc1	none
COc1cc(/C=C2\SC(=S)N(NC(=O)c3ccccc3OC)C2=O)ccc1O	D1 ag 48.5
Cc1ccc(Nc2cc(C)nc3c(C)cccc23)cc1	D1 antag -33
COC(=O)Nc1sc(C)nc1-c1ccccc1	none (no result: D1 antag, D1 PAM, D1 ag)
CN1CCN(C(=O)/C=C/c2ccc([N+](=O)[O-])o2)CC1	D1 antag -31.5
CCC1S/C(=N/N=C/c2ccco2)N(Cc2ccc(F)cc2)C1=O (stereo unspecified)	none
COc1ccc(CCC(=O)NNC(=S)NCc2ccc(F)cc2)cc1	none
CSc1ccc(CNC(=O)CCn2ccc3cc(S(=O)(=O)N4CCC(C)CC4)ccc32)cc1	none
CC(C(=O)NC1CCCC1)N(C(=O)CS(=O)CC(=O)Nc1ccc(F)cc1)c1ccc2c(c1)OCCO2 (stereo unspecified)	D1 antag -52
COc1ccc(Cl)cc1NC(=O)Cn1ncc2c3ccccc3n(C)c2c1=O	none
COc1cccc(-n2nc(C(N)=O)c(O)cc2=O)c1	none
CC1=C(C(=O)Nc2ccccc2)C(c2ccc(C)o2)n2ncnc2N1 (stereo unspecified)	D1 antag -60
Cc1ccc(C)c(S(=O)(=O)Nc2nc3ccc(S(N)(=O)=O)cc3s2)c1	TRHR enhancer 41
O=C(COc1ccccc1)Nc1ccc(Cl)c(-c2nc3ncccc3o2)c1	D1 antag -43.7
COc1ccc(CCN2C(=O)CSC2=Nc2ccc(C(C)C)cc2)cc1OC	D1 antag -43.4
Cc1cccc(C)c1NC(=O)CCCN1C(=O)CCn2nc(-c3cn(C)c4ccccc34)cc21	none
CN(C)CC(C)(C)CNS(=O)(=O)CC12CCC(CC1=O)C2(C)C (stereo unspecified)	D1 antag -75.0
O=C(COC(=O)CCCNC(=O)c1ccc(Cl)cc1)NCc1ccccc1Cl	D1 ag 77
Cc1ccc(C(=O)Nc2ccc3c(c2)CCC3)cc1	TRHR enhancer 35
COC(=O)c1ccc(COc2ccc(C(C)(C)C)cc2)o1	none
O=C(NCCC1=CCCCC1)c1ccc2c(c1)N(Cc1cccc(Cl)c1)C(=O)c1ccccc1S2(=O)=O	none
Cc1onc(-c2ccccc2Cl)c1C(=O)Nc1nnc(-c2cccc([N+](=O)[O-])c2)s1	D1 ag 41
CCn1c2ccccc2c2cc(NC(=O)c3coc(=O)c(Br)c3)ccc21	D1 antag -32.3
COc1cc2[nH]c(Cl)c([N+](=O)[O-])c2cc1OC	D1 antag -31
COc1cc(C(=O)NNC(=O)C2CSC3(C)CCC(=O)N23)cc(OC)c1OC (stereo unspecified)	D1 antag -40
CC1CCCN(c2nc3c(-c4ccc(Cl)cc4)nnn3c3ccccc23)C1 (stereo unspecified)	none
Cc1ccc(NC(=O)CN(C)S(=O)(=O)c2ccc3c(c2)c(=O)n(C)c(=O)n3C)cc1	none
COC(=O)c1cc(NC(=O)c2cc3sccc3n2Cc2ccc(Cl)cc2)cc(C(=O)OC)c1	none
Cc1ccc(OCC(=O)Nc2ccc(OCc3cc(=O)n4ccsc4n3)cc2)cc1	D1 ag 144
CN(C)c1oc(/C=C/c2ccc(F)cc2)nc1C#N	none
O=C1[C@H]2[C@@H](C(=O)N1c1cccc3ccccc13)C1(C(=O)c3ccccc3C1=O)N1CCC[C@@H]21	TRHR enhancer 34
CNC(=O)c1cc(OCC(F)(F)F)ccc1OCC(F)(F)F	none (no result: D1 antag)
Cc1ccc(CNC(=O)c2cc3c(=O)n4cccc(C)c4nc3s2)cc1	none
COc1ccc(NC(=O)COc2ccccc2)cc1NC(=O)c1ccco1	D1 antag -37
O=c1c2cc3c(cc2n(Cc2ccccc2)c(=O)n1Cc1nc(-c2ccccc2)no1)OCO3	none
CCOC(=O)c1cc2c(=O)n3ccccc3nc2n(CC(C)C)c1=NC(=O)C(C)(C)Oc1ccc(Cl)cc1	none
Cc1onc(-c2ccccc2Cl)c1C(=O)NCc1nc(-c2ccc(C(F)(F)F)cc2)no1	D1 antag -37
COc1cc(C(=O)Nc2cccc(-c3nncn3C)c2)cc(OC)c1OC	TRHR enhancer 34
Cc1cc(C)cc(-n2ccn3cnnc3c2=O)c1	none
Cc1c(C)n(Cc2ccc(F)cc2)c2ccc(C(=O)NCc3ccco3)cc12	D1 antag -75
CCc1ccc(C(=O)C(C)OC(=O)CNS(=O)(=O)c2ccc(C)cc2)cc1 (stereo unspecified)	D1 ag 32

Screening results from PubChem.
